# PubChem BioAssay (Tox21)
# Records with an inconclusive call do not appear. A number with no mark means an inactive call. Activity calls are given as the source filed them. Calls follow the shape of the dose curve; as a rule, active = well fitted cell-killing curve with a large enough effect in the repeat runs; inconclusive = weak or mixed curves, or effect the other way; inactive = no such curve, though single readings can be large or run the other way. Positions of bridges follow the written chain, without caps; N, C: chain ends. Non-standard residues stand in square brackets, D forms with d. Residues, ends and D or L forms follow the SMILES beside them. hArg = N=C(N)NCCCC[C@H](N)C(=O)O; Mpa = O=C(O)CCS
# Assay: qHTS assay to identify small molecule agonists of the vitamin D receptor (VDR) signaling pathway - cell viability counter screen (AID 743224); also: nearly all actives have a fitted effect of over 50% in size
# Settings: VDR-bla HEK293T viability, CellTiter-Glo luminescence, 16 h; series mostly up to 62.6 µM
# Excerpt: U.S. Tox21 Program National Center for Advancing Translational Sciences [NCATS] NIH Chemical Genomics Center [NCGC] U.S. Environmental Protection Agency [EPA] National Institutes of Environmental Health Sciences [NIEHS] National Toxicology Program [NTP] U.S. Food and Drug Administration [FDA] Tox21 Assay Overview: The vitamin D receptor (VDR), a member of nuclear hormone receptor superfamily, plays a critical role in calcium homeostasis and bone metabolism. It is also involved in cell differentiation and growth, and thrombogenicity. […] The cytotoxicity of the Tox21 compound library against the VDR-bla cell line was tested in parallel by measuring the cell viability using CellTiter-Glo assay (Promega, Madison, WI) in the same wells.
# Tox21 Assay Protocol Summary: VDR-bla cells were dispensed at 2,000 cells/6 uL/well into black wall/clear-bottom 1536-well plates using a Multidrop Combi (Thermo Fisher Scientific, Waltham, MA) dispenser. After the assay plates were incubated at a 37C and 5% CO2 for 4 h, 23 nL of compounds dissolved in DMSO, positive controls or DMSO only was transferred to the assay plate by a Pintool station (Kalypsys, San Diego, CA). The plates were incubated at 37C and 5% CO2 for 16 h. After 1 uL of LiveBLAzerTM B/G FRET substrate was added using a Bioraptr Flying Reagent Dispenser (FRD) workstation (Beckman Coulter, Indianapolis, IN, USA), the plates were incubated at room temperature for 2 h, and fluorescence intensity was measured by an Envision plate reader (PerkinElmer, Shelton, CT). For cell viability readout that measures cytotoxicity, 3 ul/well of CellTiter-Glo reagent was added into the assay plates using a FRD. After 30 min incubation at room temperature, the luminescence intensity in the plates was measured using a ViewLux (PerkinElmer) plate reader.
# % is scaled to controls: 0 for no effect and ±100 for the full control effect.
SMILES,outcome,"activity change, negative = cytotoxicity"
CCCCSCCCC,inactive,
CCCCCCCCCOC(=O)CCCCC(=O)OCCCCCCC,inactive,
N#Cc1ccccc1O,inactive,
COS(=O)(=O)O,inactive,
CCCCOC(=O)[C@H](C)O,inactive,
O=C(O)[C@H](O)c1ccccc1,inactive,
N[C@@H](Cc1ccc(O)cc1)C(=O)O,,18.1% [at 13.2 µM]
C/C=C(\C)C(C)=O,inactive,
CCN1CCCC1CN (stereo not given),inactive,
O=Cc1ccccc1Cl,inactive,
C=CCSSCCC,inactive,
CC(C)CO,inactive,
NC(=O)[C@@H]1CSSCCC(=O)N[C@@H](CCCCN=C(N)N)C(=O)NCC(=O)N[C@@H](CC(=O)O)C(=O)N[C@@H](Cc2c[nH]c3ccccc23)C(=O)N2CCC[C@H]2C(=O)N1 ([Mpa][hArg]GDWPC-NH2; disulfide 1-7),inactive,
Cc1cccc(Cl)c1,inactive,
CC(S)C(C)S (stereo not given),inactive,
Cn1c(=O)c2[nH]c(Br)nc2n(C)c1=O,inactive,
CCCCOCC(C)O (stereo not given),inactive,
CC1CCc2c(N3CCC(O)CC3)c(F)cc3c(=O)c(C(=O)O)cn1c23 (stereo not given),inactive,
O=S(=O)(O)c1ccc2c(N=Nc3ccc(S(=O)(=O)O)c4ccccc34)c(O)c(S(=O)(=O)O)cc2c1,,-0.166% [at 5.95 µM]
CCC/C=C(\C=O)CC,inactive,

SMILES,outcome,"activity change, negative = cytotoxicity"
CN(C)C(C)(C)CO,inactive,
C/C(=C1\CCOC(=O)S1)N(C=O)Cc1cnc(C)nc1N,inactive,
OCC1(CO)COCOC1,inactive,
CN1C[C@@H]2C[C@H]1CN2c1cc2c(cc1F)c(=O)c(C(=O)O)cn2C1CC1,inactive,
C[C@]12CCC(=O)C=C1CC[C@H]1[C@@H]3CC[C@](O)(C(=O)CO)[C@@]3(C)C[C@H](O)[C@@]12F,inactive,
COc1c2occc2c(OC)c2c(=O)cc(C)oc12,inactive,
CNCCS(=O)(=O)O,inactive,
CCCc1ccc(O)cc1,inactive,
CCCCCC/C=C/C(=O)OC,inactive,
Cc1cc(-c2ccccc2)nnc1NCCN1CCOCC1,inactive,
O=C(Cl)c1ccccc1[N+](=O)[O-],inactive,
CC(=O)O[C@H]1C[C@@H]2CC[C@@]1(C)C2(C)C,inactive,
C=C(C)[C@@H]1CC=C(C)CC1,inactive,
CC(=O)Nc1ccc(OC(=O)c2ccccc2OC(C)=O)cc1,inactive,
ONc1ccccc1,inactive,
CCO[Si](CC)(OCC)OCC,inactive,
N[C@@H](CSCCCO)C(=O)O,inactive,
O/N=C/C=N/O,inactive,
O=C(CN1CCNCC1)NC1CCCCC1,inactive,
CCCC(=O)OC/C=C(\C)CCC=C(C)C,inactive,
